Only some compounds are listed: those with a hit (about 1.1% of all), similar ones and a draw of the others.
MOR-DOR ag-1 – agonists of OPRM1-OPRD1 heterodimerization, primary screen, cell-based, luminescence; activation, % at 9.3 µM; cells; 340,000 compounds, 0.3% hits; AID 504326, 2011; Mu-type opioid receptor (Homo sapiens) + Delta-type opioid receptor (Homo sapiens), …; in the data active means activation above about 18%
MOR-DOR inv ag-1 – inverse agonists of MOR-DOR heterodimerization, primary screen, cell-based, luminescence | inhibition, % at 9.3 µM | cell-based MOR-DOR heterodimer luminescence, inverse agonism | 340,000 compounds, 0.21% hits; in the data active means inhibition above about 22%, passing the limit was not always enough
HTR5A inv ag – HTR5A inverse agonists in luminescence cell assay, primary screen, counter-screen for OPRM1-OPRD1 heterodimer inverse agonist project, full-deck HTS; 5-hydroxytryptamine receptor 5A (Homo sapiens), P47898; HTR5A cell line, inverse agonism; inhibition, % at 9.3 µM; 340,000 compounds, 0.083% hits; AID 504634, 2011; in the data active means inhibition mostly above about 23%, no sharp cut-off; inactive means mostly below about 18%
HTR5A ag – HTR5A agonists in luminescence cell assay, primary screen, counter-screen for OPRM1-OPRD1 heterodimer agonist project, full-deck HTS; cell-based; 340,000 compounds, 0.61% hits; 5-hydroxytryptamine receptor 5A (Homo sapiens), P47898; activation, % at 9.3 µM; in the data active means activation mostly above about 9.5%, no sharp cut-off; inactive means mostly below about 7.6%
MOR-DOR inv conf – inverse agonists of MOR-DOR heterodimerization, confirmation, cell-based, luminescence; AID 504900, 2011; shares compounds with MOR-DOR inv ag-1; 580 compounds, 20% hits; cells expressing OPRM1/OPRD1 heterodimer; inhibition, % at 9.3 µM; in the data active means inhibition above about 32%
HTR5A inv count – HTR5A inverse agonists, counter-screen for OPRM1-OPRD1 inverse agonist project, cell-based, luminescence; inhibition, % at 9.3 µM; shares compounds with MOR-DOR inv ag-1; 580 tested, under 10 active; AID 504914, 2011; HTR5A-expressing cells, inverse agonism
MOR-DOR inv ag-2 – inverse agonists of MOR-DOR heterodimerization, counter-screen for HTR5A inverse agonist project, cell-based, luminescence. shares compounds with HTR5A inv ag. AID 504912, 2011. 190 tested, under 10 active. U2OS counter-screen cells, complementation luminescence. inhibition, % at 9.3 µM
HTR5A inv conf – HTR5A inverse agonists, retest of hits, confirmation, cell-based, luminescence; shares compounds with HTR5A inv ag; HTR5A-expressing cells, inverse agonism; inhibition, % at 9.3 µM; 190 tested, under 10 active
MOR-DOR ag-2 – OPRM1-OPRD1 heterodimerization promoters, counter-screen for HTR5A agonist project, cell-based, luminescence | 800 compounds, 13% hits | U2OS counter-screen cells, complementation luminescence, 3 h | activation, % at 9.3 µM | shares compounds with HTR5A ag; in the data active means activation above about 18%
HTR5A ag confirm – HTR5A agonists, retest of hits, confirmation, cell-based, luminescence. shares compounds with HTR5A ag. HTR5A agonist cell assay. activation, % at 9.3 µM. 800 compounds, 17% hits; in the data active means activation above about 17%
A number is an active result; - = inactive; . = not tested or not shown. Unless noted, how the calls were made is not given here.

SMILES	MOR-DOR ag-1	MOR-DOR inv ag-1	HTR5A inv ag	HTR5A ag	MOR-DOR ag-2	HTR5A ag confirm	others
O=c1[nH]c(O)c(N=Nc2cc([N+](=O)[O-])ccc2O)c(=O)[nH]1	-	-	27.8	-	.	.	MOR-DOR inv ag-2=-;HTR5A inv conf=-
CCCCCn1c(=O)c(C(=O)Nc2nc(CC(=O)OCC)cs2)c(O)c2ccccc21	-	-	-	-	.	.
Cc1cc(O)c2c(c1)OC(C)(C)C1=C2CC(C)CC1 (centres undefined)	-	-	-	15.2	-	-
Nc1cc(Cl)c2nonc2c1[N+](=O)[O-]	-	40.2	-	-	.	.	MOR-DOR inv conf=-;HTR5A inv count=-
COCCn1c(O)c(/C=N/NC(=O)CSC(=S)N2CCCC2)c(=O)[nH]c1=S	-	-	30.1	-	.	.	MOR-DOR inv ag-2=-;HTR5A inv conf=-
C[C@H]1CCC[C@@H](O)CCC/C=C/c2cc(O)cc(O)c2C(=O)O1	-	-	-	-	.	.
CC1CCN(CC(=O)c2ccccc2Cl)CC1	-	39.8	-	-	.	.	MOR-DOR inv conf=-;HTR5A inv count=-
Cc1cccc(-c2nc3ccccc3c(=O)n2-n2cccc2)c1	-	-	-	-	.	.
CN1CC=C(c2c[nH]c3ccccc23)CC1	-	-	-	23.1	-	-
CN(C)c1ccc(/C=C/c2cc[n+](C)c3ccccc23)cc1	-	-	38.2	-	.	.	MOR-DOR inv ag-2=-;HTR5A inv conf=-
CCCN(CCC)C1CCc2cccc(O)c2C1 (centres undefined)	-	-	-	45.9	-	55.7
Fc1ccc(CNCCc2c[nH]c3ccccc23)cc1	-	-	-	-	.	.
N#CSCC(=O)N1c2ccccc2CCc2ccccc21	-	-	-	-	.	.
c1ccc2c(NC3=NCCS3)cccc2c1	-	-	-	18.0	-	21.2
O=c1[nH]c(=O)n(-c2cccc3ccccc23)c(O)c1C=NCCCn1ccnc1	-	-	-	-	.	.
Cc1cccc(CSc2nc3c(cc2C#N)CN(C)CC3)c1	-	-	-	19.8	-	-
O=C1/C(=C/c2ccccc2)C[C@@]2(O)[C@H]3Cc4ccc(O)c5c4[C@@]2(CCN3CC2CC2)C1O5 (some centres undefined)	-	-	-	-	.	.
CCN(CC)c1ccc(N=Cc2c(O)n(-c3ccccc3C)c(=O)[nH]c2=O)cc1	-	-	-	17.8	-	-
C#C[C@@]1(O)CCC2C3CCC4=C/C(=N/OCC(=O)NC(CCC(N)=O)C(=O)O)CC[C@]4(C)C3CC[C@@]21C (some centres undefined)	-	-	-	-	.	.
COc1ccc(SCC2CN(C)CCC2c2ccc(F)cc2)cc1 (centres undefined)	-	-	-	-	.	.
CC(=NCCc1c[nH]c2ccccc12)c1c(O)n(Cc2ccccc2)c(=O)[nH]c1=O	-	-	-	-	.	.
ON1C2CCCCC2N(O)C1c1ccccc1 (centres undefined)	-	44.7	-	-	.	.	MOR-DOR inv conf=-;HTR5A inv count=-
CC12C=CC(=O)C=C1CCC1C2C(O)CC2(C)C1CCC2(C)O (centres undefined)	-	-	-	-	.	.
CCOC(=O)c1c(NS(=O)(=O)c2ccccc2)n(CCCOC)c2nc3ccccc3nc12	-	45.9	-	-	.	.	MOR-DOR inv conf=-;HTR5A inv count=-
CCC1=Nc2cc(C(=O)N3CCC4(CC3)OCCO4)ccc2Sc2ccc(C)cc21	-	-	-	-	.	.
SMILES	MOR-DOR ag-1	MOR-DOR inv ag-1	HTR5A inv ag	HTR5A ag	MOR-DOR ag-2	HTR5A ag confirm	others
CCCN(CCC)C1CCc2ccc(O)cc2C1 (centres undefined)	-	-	-	35.2	30.8	-
CC12CC[C@H]3[C@@H](CCC4(O)C[C@H](O)CCC34/C=N/NC(=O)c3ccccc3Cl)C1(O)CCC2C1=CC(=O)OC1 (some centres undefined)	-	-	-	-	.	.
OCC1CO1 (centres undefined)	-	-	-	-	.	.
NP(=O)(OCC(F)(F)F)Oc1ccccc1 (centres undefined)	-	-	-	-	.	.
CC1CCCN(CC(=O)c2ccc(Cl)c(Cl)c2)C1 (centres undefined)	-	71.0	-	-	.	.	MOR-DOR inv conf=66.0;HTR5A inv count=-
CC(NCc1cccc(Cl)c1Cl)C(O)c1ccccc1 (centres undefined)	-	-	-	-	.	.
O=C(c1c[nH]cc1-c1ccccc1)c1cccc2ccccc12	-	-	-	-	.	.
C[C@H]1CCCC(=O)CCC/C=C/c2cc(O)cc(O)c2C(=O)O1	-	-	-	-	.	.
COC(=O)C1=C(c2ccc(Cl)c(C(F)(F)F)c2)C[C@@H]2CC[C@H]1N2C(=O)NC1CCCCC1	-	-	-	-	.	.
CCCCOCCCn1c(N)c(C(=O)OCCOC)c2nc3ccccc3nc21	-	33.0	-	-	.	.	MOR-DOR inv conf=-;HTR5A inv count=-
NCCc1c[nH]c2ccc(OCc3ccccc3)cc12	-	-	-	33.1	-	-
CCC(=NCCc1c[nH]c2ccccc12)c1c(O)n(C)c(=O)n(C)c1=O	-	-	-	40.5	-	-
CN1CCN(c2c(F)cc([N+](=O)[O-])c(N)c2Br)CC1	-	-	34.1	-	.	.	MOR-DOR inv ag-2=-;HTR5A inv conf=-
CC1=C[C@@H]2c3cccc4[nH]cc(c34)C[C@H]2N(C)C1	-	-	-	26.2	-	33.9
CN(C)C(=O)O/N=C(\N)COc1ccc(C(C)(C)C)cc1	-	-	-	28.6	-	-
C[C@H]1CCC/C=C/[C@@H]2C[C@H](O)C[C@H]2[C@H](O)/C=C/C(=O)O1	-	32.9	-	-	.	.	MOR-DOR inv conf=-;HTR5A inv count=-
c1ccc(C2N3CCCN23)cc1 (centres undefined)	-	-	-	-	.	.
C=C(C)[C@@H]1C2C(=O)O[C@H]1[C@H]1OC(=O)[C@@]34OC3C[C@]2(O)[C@@]14C (some centres undefined)	-	-	-	-	.	.
O=[N+]([O-])c1ccc(O)c([N+](=O)[O-])c1	-	-	-	-	.	.
CCOC(=O)Cn1cc([N+](=O)[O-])nc1[N+](=O)[O-]	-	-	-	-	.	.
CCCCc1ccc2[nH]cc(CCN)c2c1	-	-	-	97.1	-	-
CN1CC[C@]23c4c5ccc(OC6OC(C(=O)O)[C@@H](O)C(O)[C@H]6O)c4OC2C(O)C=CC3[C@H]1C5 (some centres undefined)	-	-	-	-	.	.

Screens from PubChem BioAssay.
